From PubChem BioAssay
IL-1B inflam inh: blocks inflammasome-driven IL-1 beta release | activity change, % at 57.5 µM | hit rate 4.7% among 360,000 | THP-1 LPS/ATP IL-1B secretion, AlphaLISA, 16 h; hits give low values; in the data active = activity change below about -50%; inconclusive = mostly about -30% to -49%
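Secreted IL-1B measured by AlphaLISA bead assay after 16 h compound exposure of THP-1 cells; compounds (final up to 57.5 uM) added 1 h before LPS (250 ng/mL) and ATP (1.25 mM) stimulation; lower signal means less secretion.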
Six1-Eya2 blk: inhibitors of human Six1/Eya2 interaction | Q15475+O00167 | AlphaScreen GST-Six1/His-Eya2 binding, biochemical; hits give low values | activity change, % (no concentration beside the values) | hit rate 0.56% among 360,000 | AID 651725; in the data active = activity change below about -65%; inconclusive = mostly about -30% to -63%
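GST-Six1 + His-Eya2 (5X stock: 250/500 nM); Tris pH 8.0, 300 mM NaCl, 0.05% BSA, 0.02% Tween 20; GSH donor/Ni acceptor beads; 1 h 37 °C dark; AlphaScreen readout.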
CtBP-E1A inh: inhibitors of CtBP/E1A interaction; hit rate 0.49% among 340,000; AlphaScreen GST-E1A/His-CtBP binding, 1536-well; hits give low values; activity change, % (no concentration beside the values); in the data active = activity change below about -65%; inconclusive = mostly about -30% to -63%
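AlphaScreen with 125 nM GST-E1A and 125 nM His-CtBP (5X stocks) in Tris pH 8.0, 300 mM NaCl, BSA, Tween 20, TCEP. Compounds preincubated 2 h at 37 deg C, then glutathione donor/nickel acceptor beads added for 1 h at 37 deg C in dark.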
TDP1 inh: inhibitors of human tyrosyl-DNA phosphodiesterase TDP1; recombinant TDP1, AlphaScreen DNA substrate cleavage; Potency, µM (titrated, usually from 130 µM), for inactives: top-dose activity change, negative = inhibition, actives largely listed as inhibitors; hit rate 0.28% among 350,000; note: potency is the fitted concentration of half-maximal effect; nearly all actives have a fitted effect of over 40% in size
Target sequence (Q9NUW8 whole entry, looked up): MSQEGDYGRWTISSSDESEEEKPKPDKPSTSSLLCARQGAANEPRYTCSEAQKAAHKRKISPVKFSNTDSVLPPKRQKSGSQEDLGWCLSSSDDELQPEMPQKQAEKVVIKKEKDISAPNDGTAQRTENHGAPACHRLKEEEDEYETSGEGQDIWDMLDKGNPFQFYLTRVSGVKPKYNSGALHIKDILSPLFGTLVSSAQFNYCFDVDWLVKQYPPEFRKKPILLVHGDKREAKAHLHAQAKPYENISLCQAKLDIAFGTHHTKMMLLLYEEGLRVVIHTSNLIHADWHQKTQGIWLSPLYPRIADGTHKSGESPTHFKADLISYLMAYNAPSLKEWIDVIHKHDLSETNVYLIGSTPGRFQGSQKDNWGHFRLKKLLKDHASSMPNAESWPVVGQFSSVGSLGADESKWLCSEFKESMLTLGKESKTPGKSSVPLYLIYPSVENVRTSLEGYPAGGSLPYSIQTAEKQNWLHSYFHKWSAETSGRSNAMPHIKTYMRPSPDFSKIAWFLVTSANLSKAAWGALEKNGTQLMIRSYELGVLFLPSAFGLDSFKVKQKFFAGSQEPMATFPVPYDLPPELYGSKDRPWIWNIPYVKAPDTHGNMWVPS
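Recombinant human Tdp1 (E. coli-expressed, 1 nM final) preincubated with compounds 15 min at room temperature, then 5'-biotin/3'-phosphotyrosine-FITC DNA substrate (15 nM final) added for 5 min. AlphaScreen beads (10 ug/ml final) added 10 min; cleavage lowers signal.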
DT40 TDP1 CPT: DT40-hTDP1 cell growth loss with CPT. Potency, µM (highest dose often 46.2 µM), for inactives: top-dose activity change, negative = growth inhibition, most hits filed as inhibitors. chicken DT40 Tdp1-/-;hTDP1 cells + 20 nM CPT, ATP luminescence, 48 h. AID 686979. hit rate 12% among 420,000; note: potency is the fitted concentration of half-maximal effect; nearly all actives have a fitted effect of over 55% in size
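Chicken DT40 Tdp1-/- cells stably complemented with human TDP1 were seeded at 400 cells/well in medium containing 20 nM camptothecin, exposed to pin-transferred compounds, and grown at 37 °C for at least 48 hr. Viability was read as ATP luminescence.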
DT40 TDP1 no CPT: qHTS for Inhibitors of human tyrosyl-DNA phosphodiesterase 1 (TDP1): qHTS in cells in absence of CPT; DT40 Tdp1-/- hTDP1 cells, no CPT, ATP luminescence, 48 h; Potency, µM (doses to about 46.2 µM), for inactives: at the top dose activity change, negative = growth inhibition, hits mostly inhibitors; hit rate 15% among 420,000; AID 686978, 2013; note: potency is the fitted concentration of half-maximal effect; nearly all actives have a fitted effect of over 55% in size
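Luminescent ATP content (CellTiter-Glo) served as the growth readout. Knockout chicken DT40 cells expressing human TDP1 were exposed to compounds without camptothecin for a minimum 48 hr at 37 °C.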
* marks the source's active call; other numbers are inactive results; ? = inconclusive; . = not tested or not shown; [ ] = another dose, or the depositor's remark. Shown are actives, neighbours in structure and some others; about 18% of the full set was active somewhere. Unless noted, calls come from the whole dose curve; as a rule, active = well fitted curve in the direction sought with a large enough effect; inconclusive = small, poorly fitted or top-dose-only effect, or another doubt; inactive = no such curve, though single readings can be large; an effect the other way counts as inactive or inconclusive. % is set by controls: 0 for no effect and ±100 for the full control effect.

SMILES	IL-1B inflam inh	Six1-Eya2 blk	CtBP-E1A inh	TDP1 inh	DT40 TDP1 CPT	DT40 TDP1 no CPT
C/C=C/Cn1c(SCc2ccc(Cl)cc2)nc2c1c(=O)[nH]c(=O)n2C	18	-1	-3	4%	18µM*	23µM*
COc1ccc(N2CCN(C(=O)c3ccc(C)cc3)CC2)c([N+](=O)[O-])c1	-4	-12	-14	7%	?	?
CCOC(=O)C1CCCN(CCC(=O)Nc2c(C(=O)OC)[nH]c3cc(OC)ccc23)C1 (stereo not given)	19	-4	0	7%	1%	-8%
NNC(=O)CNC(c1ccccc1)c1cc(Br)ccc1NC(=O)CCN1CCOCC1 (stereo not given)	-1	-16	-2	-10%	23µM*	13µM*
O=C(Nc1ccc2c(c1)CCC2)c1cc(F)cc(F)c1	?	15	-2	-3%	-7%	-30%
Cc1[nH]n(-c2ccccc2)c(=O)c1C(c1cccc([N+](=O)[O-])c1)c1c(C)[nH]n(-c2ccccc2)c1=O	-85*	-22	-17	11%	?	21µM*
O=C(O)c1ccc(/C=N/NC(=O)c2ccc(CN3c4cccc5cccc(c45)S3(=O)=O)cc2)cc1	-7	-1	-10	.	-5%	20%
Cc1sc(NC(=O)c2ccc(OCC(C)C)cc2)c(C(N)=O)c1-c1ccc(Cl)cc1Cl	-17	2	4	-1%	9.2µM*	7.3µM*
CC(C)CNC(=O)c1[nH]c(C(F)(F)F)nc1-c1ccccc1	19	6	12	.	-1%	-10%
CNC(=O)C1CCC(Cn2c(=O)c3sccc3n(CC(=O)Nc3cc(C)cc(C)c3)c2=O)CC1 (stereo not given)	.	.	.	10%	?	10µM*
O=C(c1cc2ccccc2cc1O)N1CCN(c2ccc([N+](=O)[O-])cc2)CC1	0	-20	1	.	29µM*	15µM*
Cc1n[nH]c(C)c1N1C(=O)c2cccc3c(Br)ccc(c23)C1=O	-107*	-10	0	3%	?	?
CC(C)(C)C1C=C(Sc2ccccc2)C(=O)O1 (stereo not given)	?	18	8	-11%	-4%	-3%
CCCN1C(=O)c2[nH]nc(-c3ccccc3)c2C1c1cccc(O)c1 (stereo not given)	.	.	.	-9%	18µM*	23µM*
O=C(O)CSCc1nc2ccccc2[nH]1	18	-2	.	-2%	7%	-3%
NS(=O)(=O)c1cccc(NC(=O)CSc2ncnc3ccccc23)c1	-13	-1	-10	.	-23%	?
Cc1c(NC(=O)C(C)OC(=O)c2ncc(Cl)c(Cl)c2Cl)c(=O)n(-c2ccccc2)n1C (stereo not given)	-72*	2	-7	0%	-4%	4%
Cc1ncc(CN2CCCC(C(=O)Nc3ccc(-c4cccc(F)c4)cc3)C2)s1 (stereo not given)	?	-11	-1	6%	?	?
COc1ccc(-n2c(SCC(=O)/C(C#N)=C(\C)N)nc3ccccc3c2=O)cc1OC	27	-3	.	-3%	3%	-2%
CCN(CC1COc2ccccc2O1)C(=O)CN1C(=O)NC(C)(c2ccc(C)cc2)C1=O (stereo not given)	8	-7	1	.	?	23µM*
Cc1ccc(/C(N)=N/OC(=O)c2cccc(Cn3cc(C(F)(F)F)ccc3=O)c2)cc1	-68*	-1	11	6%	?	18µM*
O=c1c(-c2ccccc2)nc2ccccc2n1C(CCc1ccccc1)c1nc2ccccc2[nH]1 (stereo not given)	-27	-7	0	.	6%	?
O=C(Nc1cccc(S(=O)(=O)N2CCOCC2)c1)c1cc(S(=O)(=O)N2CCOCC2)c(Cl)cc1Cl	-1	-4	?	.	15µM*	?
CCCS(=O)(=O)c1nc(S(=O)(=O)c2ccc(Cl)cc2)c(N2CCC(O)CC2)s1	-22	-1	-6	5%	-12%	-6%
COc1ccc(C2CC(=O)c3c([nH]c(C(=O)OCc4ccccc4)c3C)C2)cc1 (stereo not given)	.	.	.	5%	12µM*	?
SMILES	IL-1B inflam inh	Six1-Eya2 blk	CtBP-E1A inh	TDP1 inh	DT40 TDP1 CPT	DT40 TDP1 no CPT
COc1ccc(-c2nnc(Nc3nc4c(OC)cccc4s3)o2)cc1	104	-11	-23	-8%	5.2µM*	18µM*
Cc1noc(C)c1C(=O)OCC(=O)Nc1cc(Cl)ccc1Oc1ccccc1	-16	9	11	-4%	-25%	?
COc1ccc(N2CCN(C(=O)CSc3nc4c(c(=O)n(C)c(=O)n4C)n3C(C)C)CC2)cc1	-21	1	15	1%	18µM*	?
COc1cc(/C=N/NS(=O)(=O)c2ccccc2)c(OC)c(OC)c1	0	-18	-8	.	-24%	-5%
CCOc1ccc(NC(=O)CCNC(=O)c2ccco2)cc1	9	7	0	-9%	-10%	-8%
Cc1ccc(-n2c3nc(=O)[nH]c(=O)c-3cc3cc([N+](=O)[O-])ccc32)cc1	-107*	-6	0	8%	5.8µM*	5.2µM*
COc1ccc(-c2ccc(N3C(c4ccsc4)=Cc4ccc(F)cc4C3c3c[nH]c4ccccc34)cc2)cc1 (stereo not given)	32	-8	-6	.	?	18µM*
COc1cccc(NC(=O)Nc2ccc(C)c(Cl)c2)c1	-23	4	6	5%	?	?
O=C(Cc1ccccc1F)Nc1nc(-c2ccc(F)cc2)cs1	-94*	0	3	-1%	8.2µM*	5.8µM*
COc1ccc(S(=O)(=O)N2CCN(C)CC2c2ccccc2)cc1 (stereo not given)	5	-1	6	2%	-2%	0%
Cc1nn(-c2cc(C)c3ccccc3n2)c2c1C1C(C2)C1(C)C (stereo not given)	26	-3	16	0%	18µM*	?
CC(C)(C)OC(=O)N1CC2Cc3[nH]c(=O)ccc3C(C2)C1 (stereo not given)	-5	2	-8	-2%	1%	-15%
O=C(Cn1c(-c2ccccc2)noc1=O)Nc1ccc(N2CCCCCC2)cc1	3	?	?	11%	16µM*	18µM*
COC(=O)c1ccc(N2CCN(c3ccccc3)CC2)c(N)c1	7	-2	.	.	?	?
CCN(CC)C(=O)c1sc2c(c1C)c(=O)n(Cc1ccccc1)c(=O)n2Cc1c(C)cc(C)cc1C	.	.	.	2%	?	21µM*
COc1c2c(cc(O)c1C(C)=O)OC(C)(C)C=C2	-13	-6	-15	.	-8%	-12%
O=C(CN1C(=O)C(c2ccc(F)cc2)=NC12CCCC2)Nc1ccc(F)cc1	-20	4	1	-1%	8.2µM*	5.8µM*
COc1cccc2cc(C(=O)NC3CC(C)(C)NC(C)(C)C3)c(=O)oc12	-7	-1	0	.	5%	8%
COc1cc(NC(=O)c2nn(C)c3c2CS(=O)(=O)c2ccccc2-3)cc(OC)c1	0	0	.	4%	?	16µM*
